Assay [1] is described as follows: NCI Yeast Anticancer Drug Screen. Data for the rad50 strain (AID 155).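 Also: 0% = growth of vehicle-only cultures of the same strain.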 To be noted: S. cerevisiae rad50 strain growth inhibition; at 50.0 µM; hits give high values. In outline: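 Relative growth inhibition (compound vs vehicle) was measured in yeast with a defined repair-gene alteration.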
Assay [2] can be described thus: NCI Yeast Anticancer Drug Screen. Data for the mec2-1 strain (AID 157). To be noted: S. cerevisiae mec2-1 strain, at 50.0 µM, hits give high values. The method, boiled down:
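Strain: mec2-1 (DNA repair/cell cycle alteration). Compound exposure, then growth measured; inhibition expressed relative to vehicle.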

A short description of assay [3]: NCI Yeast Anticancer Drug Screen. Data for the sgs1 mgt1 strain (AID 161).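 Also: 0% = growth of cultures given vehicle only.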 To be noted: S. cerevisiae sgs1 mgt1 strain, at 50.0 µM, hits give high values. In outline:
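Mutant yeast exposed to compound; growth scored against vehicle-only wells.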

Assay [4] in a line: NCI Yeast Anticancer Drug Screen. Data for the cln2 rad14 strain (AID 165).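 Also: 0% = growth equal to vehicle treated cultures.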 The following applies: S. cerevisiae cln2 rad14 strain, at 50.0 µM, hits give high values. The method, boiled down:
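Compounds are applied to the cln2 rad14 yeast strain, and growth is then compared with that of vehicle-treated cultures to give inhibition.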

Assay [5] can be described thus: NCI Yeast Anticancer Drug Screen. Data for the bub3 strain (AID 167). To be noted: S. cerevisiae bub3 mutant strain, at 50.0 µM, hits give high values. The method, boiled down:
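Screening used yeast with an engineered genetic alteration affecting cell cycle control. Compound-exposed cultures were compared with vehicle cultures, and reduced growth was taken as inhibition.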

Assay [6] in a line: NCI Yeast Anticancer Drug Screen. Data for the mlh1 rad18 strain (AID 175). The following applies: S. cerevisiae mlh1 rad18 strain growth inhibition; at 50.0 µM; hits give high values. In outline: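 Read-out is yeast growth inhibition, calculated against vehicle-only controls. The compound was applied to a strain engineered with DNA damage repair alterations.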

This is part of a sample that, as a whole, favours compounds with a hit. Of some 79,000 tested, about 15% had one in any assay. A number with no mark means an inactive call. The source made the active and inactive calls. Rule as the data show it: active = growth inhibition above about 70%; inactive = the rest.

Take `NC1CCCCC1N.O=NN1CCCCCC1(P(=O)([O-])[O-])P(=O)([O-])[O-].[Na+].[Pt+2]`: the growth inhibition is -34.9% in assay [1]; 20% in assay [2]; -14.6% in assay [3]; -19.3% in assay [4]; -12.6% in assay [5]; -10.4% in assay [6].

Take `CCc1onc(-c2noc(CC)c2C)c1C`: the growth inhibition is -5.35% in assay [1]; 6.5% in assay [2]; 0.25% in assay [3]; -9.35% in assay [4]; -1.5% in assay [5]; 12.3% in assay [6].

With `Cc1cc(S(=O)(=O)Nc2nnc3cc(C(F)(F)F)cc(C)n23)c(S)cc1Cl`, the growth inhibition was -19.6% in assay [1]; -26.8% in assay [2]; -38.1% in assay [3]; -15.8% in assay [4]; -19.9% in assay [5]; -14.2% in assay [6].

Take `C/C(N)=N/OCc1ccccc1`: the growth inhibition in assay [1] was 8.9%; in assay [2], 6.95%; in assay [3], 10.7%; in assay [4] it was 4.7%; in assay [5], 10.2%; in assay [6], 7.7%.

Regarding `Cc1cc2c(=O)cc(-c3ccc(C(F)(F)F)cc3)oc2c(C(=O)O)c1C`, the growth inhibition is -34.6% in assay [1]; -3.8% in assay [2]; -2.3% in assay [3]; 13.1% in assay [4]; 0.4% in assay [5]; 12.8% in assay [6].

Regarding `CCCc1c(C)nc2scc(-c3ccccc3)n2c1=O`, the growth inhibition was 38.7% in assay [1]; 16.5% in assay [2]; 55.1% in assay [3]; 37.4% in assay [4]; 39.4% in assay [5]; 34% in assay [6].

For the compound `COC(=O)C(NC(=O)COc1ccccc1[N+](=O)[O-])C(=O)OC`, the growth inhibition in assay [1] is -15.2%; in assay [2] it was -1.3%; in assay [3] it was 0%; in assay [4], 3%; in assay [5], -12.6%; in assay [6], -12.3%.

Take `CC(CO)NCc1ccccc1` (stereo not given): the growth inhibition in assay [1] was -18.2%; in assay [2] it was -14.9%; in assay [3] it was -1.95%; in assay [4], 3.95%; in assay [5], -29.6%; in assay [6], 3.95%.

On to `c1cn2cnnc2n2cnnc12`, for which the growth inhibition in assay [1] is -2.7%; in assay [2], -13%; in assay [3], -15.6%; in assay [4] it was -32%; in assay [5] it was -0.8%; in assay [6], -9.8%.

As for `CCN(CC)C(=O)CCC(=O)O`, the growth inhibition is 0.4% in assay [1]; -13.3% in assay [2]; -14.7% in assay [3]; 3.3% in assay [4]; 0.55% in assay [5]; 24.7% in assay [6].

As to `COC(=O)c1cc(C)ccc1/C=C1\Cc2c(C)cc(C)cc2C1=O`, the growth inhibition in assay [1] was -12.2%; in assay [2], -25.8%; in assay [3] it was -6.85%; in assay [4], -30.6%; in assay [5], -46.1%; in assay [6], -39.6%.

Take `COc1cc(Br)c(C2SCC(=O)N2c2nncs2)cc1OC` (stereo not given): the growth inhibition in assay [1] was 1.55%; in assay [2], 11.3%; in assay [3], 7.9%; in assay [4], 0.7%; in assay [5], -2.15%; in assay [6] it was 26.6%.

On to `CC(C)C(=O)NCc1ccccc1Sc1ccccc1CNC(=O)C(C)C`, for which the growth inhibition in assay [1] is -13.8%; in assay [2] it was 6.1%; in assay [3], -18.5%; in assay [4] it was -10%; in assay [5], 1.4%; in assay [6], -0.7%.

Consider `O=C(O)CCCCCCCCC(=O)c1cc(O)ccc1O`, for which the growth inhibition is -5.3% in assay [1]; 42.1% in assay [2]; 35.7% in assay [3]; -7.25% in assay [4]; 20.4% in assay [5]; 7.9% in assay [6].

Consider `CCOC(=O)N1CN(C(=O)OCC)CN(C(=O)OCC)C1`, for which the growth inhibition is 15.7% in assay [1]; 19.5% in assay [2]; 9.45% in assay [3]; -7.6% in assay [4]; 29.4% in assay [5]; -5.45% in assay [6].

Regarding `Nc1ncnc(N)c1NC(=O)c1ccccc1`, the growth inhibition in assay [1] is -16.4%; in assay [2], -19.6%; in assay [3] it was -24.4%; in assay [4], -21.4%; in assay [5] it was 3.25%; in assay [6], 14.6%.

For `Cc1cccn(C(=O)c2ccccc2)c1=N`, the growth inhibition in assay [1] was -8.2%; in assay [2], 4.1%; in assay [3], 1.35%; in assay [4], -41.7%; in assay [5], -16.9%; in assay [6] it was 29.3%.

On to `O=c1cc(C=Nc2cccc(Br)c2)[nH]c(=S)[nH]1`, for which the growth inhibition in assay [1] was -4.4%; in assay [2], -17.4%; in assay [3] it was -15.4%; in assay [4] it was -24.8%; in assay [5], -10.1%; in assay [6], -10%.

Consider `CCCCCCC[CH2][Sn]1([CH2]CCCCCCC)[O]C2C(CO)OC(n3ccc4c(N)ncnc43)C2[O]1` (stereo not given), for which the growth inhibition in assay [1] is -0.4%; in assay [2] it was 15.2%; in assay [3], 18.1%; in assay [4], 70.2% (active); in assay [5], 4.45%; in assay [6] it was -0.85%.

Turning to `c1ccc(Oc2nnc3c4ccccc4ccn23)cc1`, the growth inhibition was 11.4% in assay [1]; -9.55% in assay [2]; 0.1% in assay [3]; -4.4% in assay [4]; 3.9% in assay [5]; -0.35% in assay [6].

The values above are taken from PubChem BioAssay (NCI).
